From PubChem BioAssay AID1628 (Sanford-Burnham Center for Chemical Genomics, 2009) come the findings set out here.

Hit rate of the full screen: of about 190,000 compounds, about 930 (0.49%) were called active. This is one part of the list. Results with a measured potency or affinity are listed apart. Values without a mark were called inactive.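 How the source made its calls: active means z-score of insulin promoter reporter brightness in nuclei below -3 at 5 µM, with at least 500 cells counted; inconclusive means wells with under 500 cells, flagged as toxic or sparse; inactive means the rest.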

A short description of the experiment: insulin promoter down-regulators in MIN6 cells, imaging, high-content screening, mouse beta cells (AID 1628). The note with it: MIN6 insulin promoter GFP reporter, at 5 µM, hits give low values.
Turning to `CC(C)N1CC=C2C(C#N)=C(N)C(C#N)(C#N)C(c3ccccc3)C2C1` (stereo unspecified), the z-score was 5.63.

For the compound `Cc1cc(F)c(F)c(C(=O)N2CCOCC2)c1`, the z-score was 1.59.

Take `CCN(CC)S(=O)(=O)c1ccc2[nH]cc(C(=O)NCCC3=CCCCC3)c(=O)c2c1`: the z-score is -6.41 (active).

For `CCOC(=O)C1C(=O)C=C(c2cccc(NS(C)(=O)=O)c2)CC1c1ccco1` (stereo unspecified), the z-score was -3.47 (active).

With `CCOC(=O)c1cnn(-c2cc(C)nc3c(-c4ccccc4)cnn23)c1N`, the z-score is 3.62.

Turning to `COc1ccc2c(C)cc(SCC(=O)N(C)C3CCS(=O)(=O)C3)nc2c1` (stereo unspecified), the z-score was 4.13.

Regarding `O=C(Nc1ccccc1)Nc1ccc(-n2ccc(C(F)(F)F)n2)cc1`, the z-score was -3.4 (active).

Take `CCCn1c(=N)n(CCOc2ccc(OC)cc2)c2ccccc21`: the z-score is -4.79 (active).

For the compound `CC(=O)Nc1ccc(NC(=O)C(=O)c2cn(CC(=O)N3CCCCC3)c3ccccc23)cc1`, the z-score is 2.61.

As to `CCOC(=O)c1ccc(CSc2nnc(-c3ccncc3)n2N)cc1`, the z-score is 3.8.

`O=C(Nc1ccc(Br)cc1)C(c1ccccc1)c1ccccc1`: the z-score is -0.28.

Consider `CCCN(CCC)S(=O)(=O)c1ccc(C(=O)OCCN2C(=O)c3cccc4c(N5CCOCC5)ccc(c34)C2=O)cc1`, for which the z-score was 6.18.

As for `CCOC(=O)CC1C(=O)NCCN1c1nc2ccc(C)cn2c(=O)c1/C=C1\SC(=S)N(C(C)CC)C1=O` (stereo unspecified), the z-score was 15.3.

For `CC(C)C1S/C(=N/N=C/c2ccco2)NC1=O` (stereo unspecified), the z-score was 3.25.

For the compound `CN(C)c1ccc(/C=C/c2ccc3ccccc3n2)cc1`, the z-score was 7.29.

For `COc1cccc(S(=O)(=O)NCc2ccc(C(=O)Nc3ccc(Cl)c(Cl)c3)cc2)c1`, the z-score was 3.13.

As for `CC(C)N1CCc2c(sc(NC(=O)c3ccc(S(=O)(=O)N4CCc5ccccc54)cc3)c2C(N)=O)C1`, the z-score is 4.91.

Take `Cc1csc(NC(=O)CN(C)S(=O)(=O)c2cccc3cccnc23)n1`: the z-score is 3.05.

As for `CCCn1c(CN2CCN(c3cccc(Cl)c3)CC2)nc2c1c(=O)n(C)c(=O)n2C`, the z-score is -6.4 (active).

On to `COc1ccc2c(c1)C(=O)OC2CC(=O)O` (stereo unspecified), for which the z-score was 0.37.

As for `CCC(C)NS(=O)(=O)c1ccc(OCC(=O)N2CCC(C)CC2)cc1` (stereo unspecified), the z-score was 0.84.

With `CCc1cc2c(N3CCN(c4nnc(CC)s4)CC3)ncnc2s1`, the z-score was -5.09 (active).

For `CCC(=O)Nc1ccc2c(c1)ncn2-c1ccccc1`, the z-score was 4.96.

In the case of `Oc1ccc(Cl)cc1C1=Nc2ccccc2N=C(c2ccco2)C1`, the z-score was 4.34.

With `CCc1cc(C(=O)OC)c(NC(=O)CC2Sc3ccc(C(F)(F)F)cc3NC2=O)s1` (stereo unspecified), the z-score was 3.33.

On to `Cc1cccc(Oc2nccc(C(F)(F)F)c2C(=O)Nc2ccc(F)cc2F)c1`, for which the z-score is 3.57.

Take `COc1cccc(N2CCN(c3ncnc4c3[nH]c3ccc(F)cc34)CC2C)c1` (stereo unspecified): the z-score is -3.69 (active).

`COc1ccc(C(=O)CSc2nnc(Cn3cnc4ccccc43)o2)cc1`: the z-score was -3.47 (active).

For `Cc1cc2c(=O)n(Cc3ccco3)c(SCC(=O)c3ccc(Cl)s3)nc2s1`, the z-score is -9.67 (active).

With `O=C(COC(=O)c1ccco1)Nc1ccc2c(c1)OCCO2`, the z-score was 0.45.

Turning to `COC(=O)c1cccc(N2C(=O)c3cccnc3C2=O)c1`, the z-score is 0.1.

As to `c1ccc2c(c1)oc1c(N3CCN(Cc4ccc5c(c4)OCO5)CC3)ncnc12`, the z-score was -6.44 (active).

On to `N#C/C(=C/c1ccc(N2CCOCC2)o1)c1nc2ccccc2[nH]1`, for which the z-score is 15.

For the compound `COC(=O)C1=C(N)n2c(s/c(=C\c3cccnc3)c2=O)=C(C(=O)OC)C1c1cccnc1` (stereo unspecified), the z-score was 3.21.

For `Cc1ccc2nc(/C(C#N)=C\c3ccc(N4CCOCC4)o3)[nH]c2c1`, the z-score was 15.9.

Turning to `COc1ccc2c(c1)sc1nc(-c3ccccc3)cn12`, the z-score is -7.22 (active).

As to `COc1ccc(-c2cnn3c4c(c(C)nc23)CCN4C2CCCC2)cc1OC`, the z-score was -4.71 (active).

Take `COc1ccc(NC(=O)C(=O)NCc2ccncc2)c(OC)c1`: the z-score was -4.99 (active).

Regarding `CC1CCN(C(=O)CNS(=O)(=O)c2ccc(Br)s2)CC1`, the z-score is 3.37.

`CCN(CC)S(=O)(=O)c1cccc(S(=O)(=O)c2cccc(S(=O)(=O)N(CC)CC)c2)c1`: the z-score is -4.75 (active).

`COc1ccc2nc(NC(=O)c3cccc(OCc4c(C)noc4C)c3)sc2c1`: the z-score was -3.94 (active).

In the case of `CCN1CCc2c(sc(NC(=S)NC(=O)c3ccc(Cl)cc3)c2C(N)=O)C1`, the z-score is 3.92.

`CCN(CC)C(=O)c1sc(NC(=O)c2ccncc2)c(C(=O)OC)c1C`: the z-score is -4.37 (active).

Take `CC(C)CCNC(=S)Nc1ccc([N+](=O)[O-])cc1`: the z-score is -5.03 (active).

Regarding `O=C(NCCN1CCN(Cc2ccc([N+](=O)[O-])cc2)CC1)C(=O)Nc1ccccc1`, the z-score is -3.53 (active).

In the case of `Cc1c(C(=O)N2CCOCC2)[nH]c2c1C(=O)CC(c1ccccc1Cl)C2` (stereo unspecified), the z-score is -3.07 (active).

With `CN(C)c1ccc(N/C=C/C(=O)c2ccc(F)cc2)cc1`, the z-score is -5.01 (active).

As to `NC(=S)n1[nH]c(-c2ccc([N+](=O)[O-])cc2)c(N=Nc2ccc(Cl)cc2)c1=O`, the z-score is -5.03 (active).

As for `N#C/C(=C\C1=C(N2CCOCC2)C(=C\c2ccc(Cl)cc2)/CC1)C(=O)Nc1ccccc1F`, the z-score is 3.27.

Consider `O=c1[nH]c(CN2CCN(Cc3ccc4c(c3)OCO4)CC2)nc2sc3c(c12)CCC3`, for which the z-score is 3.55.

On to `COc1ccc(NC(=O)CSc2ncccc2C(=O)OC(C)C)cc1OC`, for which the z-score is -5.26 (active).

In the case of `FC(F)C(F)(F)C1=CC(c2ccccc2)=NCCN1`, the z-score was -3.16 (active).

In the case of `COc1ccc(C(=O)CSC2=C(C#N)C3(CCCCC3)C(C#N)=C(N)N2)cc1`, the z-score was -3.18 (active).

Take `CNC(=O)C1CC(=O)N/C(=N/N=C(\C)c2cccs2)S1` (stereo unspecified): the z-score was 3.72.

As for `O=C1S/C(=C/c2ccc(N3CCOCC3)o2)C(=O)N1Cc1c(F)cccc1Cl`, the z-score is 3.83.

For `COc1ccc(OC)c(C2C3CN(C(C)C)CC=C3C(C#N)=C(N)C2(C#N)C#N)c1` (stereo unspecified), the z-score is 17.1.

Consider `COCCN(CCOC)Cc1cc(=O)oc2cc3c(cc12)CCC3`, for which the z-score was 3.14.

On to `N#C/C(=C\c1ccc(N2CCOCC2)o1)c1nc2ccccc2[nH]1`, for which the z-score is 8.22.

`COc1ccc(C2C(C(C)=O)=C(C)N=c3s/c(=C\c4cc(C)n(C)c4C)c(=O)n32)c(OC)c1` (stereo unspecified): the z-score was 8.76.

Regarding `CCCCn1c(SCC(=O)O)nc2ccccc21`, the z-score was 3.5.

Regarding `Cc1cccc(OCCCCCn2ccnc2)c1C`, the z-score is -4.58 (active).

Consider `COCCN(C(=S)Nc1ccc(C)cc1C)C(C)c1cccs1` (stereo unspecified), for which the z-score was 1.14.

Consider `CS(=O)c1nc(-c2ccc(Br)cc2)cc(-c2ccccc2)c1C#N` (stereo unspecified), for which the z-score is -4.24 (active).

Take `CC1CCCc2sc3nc(NCc4ccco4)n4ncnc4c3c21` (stereo unspecified): the z-score was -3.54 (active).

`CCN(CC)c1ccc(/C=C(\C#N)c2nc(-c3cccs3)c(NC(C)=O)s2)cc1`: the z-score is 16.9.

With `O=[N+]([O-])c1ccc(-c2ccc(/C=N/Nc3nc(NCc4ccccc4)nc(N4CCOCC4)n3)o2)cc1`, the z-score was 9.01.

With `Fc1ccc(OCCOCCNCC2CCCO2)cc1` (stereo unspecified), the z-score is 1.23.

On to `CC1CC(=O)C2=C(C1)OC(N)=C(C#N)C2c1coc2ccccc2c1=O` (stereo unspecified), for which the z-score was 3.02.

With `Cn1c(-c2ccc3c(c2)OCO3)cc(=O)c2ccccc21`, the z-score was -0.67.

`CCOC(=O)c1ccc(Nc2ccc(-c3ccc(OC)c(OC)c3)nn2)cc1`: the z-score was -3.46 (active).

Take `O=[N+]([O-])c1ccc(N(c2ccccc2)c2ccccc2)cc1`: the z-score was 3.11.

`CCCNC(=O)c1cc(OC)c(OC)cc1[N+](=O)[O-]`: the z-score was -4.31 (active).

As for `CN(C)C(=O)C1C2NC(=S)N(c3cccc(Cl)c3)C1(C)Oc1ccc(Cl)cc12` (stereo unspecified), the z-score is 3.51.

With `CC(=O)n1c(C=Nc2ccccc2)c(O)c2ccccc21`, the z-score was 3.61.

Consider `Cc1ccc(C)c(NC(=S)N2CCCCCC2)c1`, for which the z-score is 0.89.

On to `COc1ccc(C)cc1NC(=O)CC(NC(C)=O)c1ccccc1` (stereo unspecified), for which the z-score was 4.5.

Regarding `CCOc1ccc(NC(=O)NC2CC(=O)N(c3ccc(OC)cc3)C2)cc1` (stereo unspecified), the z-score was 2.29.

Take `CCOC(=O)c1sc(=S)n(-c2ccccc2)c1N(C(C)=O)C(C)=O`: the z-score was 1.57.

Take `O=C(COC(=O)c1cccs1)NC1CCCCC1`: the z-score is -5.3 (active).

Regarding `O=c1oc2ccccc2c(NCc2cccc(F)c2)c1[N+](=O)[O-]`, the z-score is 1.25.

In the case of `CC1CC(C)CN(C(=O)c2cccc3c2-c2ccccc2C3=O)C1` (stereo unspecified), the z-score is 3.97.

As for `Cc1ccccc1SCc1noc(C(=O)NC(C)C)c1C(=O)O`, the z-score is 3.02.

On to `O=C(CCl)Nc1cccc2ncccc12`, for which the z-score was 4.01.

With `Cc1cc(=O)oc2cc(OCC(=O)OCC(=O)NC3CC3)ccc12`, the z-score was 3.8.

As to `CCc1ccccc1NC1=CC(=O)CC(C)(C)C1`, the z-score was 1.6.

On to `COc1ccc(-c2cc(C(F)(F)F)nc(SCC(=O)NCCN3CCOCC3)n2)cc1OC`, for which the z-score is 0.28.

As for `N#C/C(=C\c1cc([N+](=O)[O-])c(N2CCCCC2)cc1N1CCCCC1)c1nn(-c2ccccc2)c(N)c1C#N`, the z-score is -3.55 (active).

In the case of `O=C(O)CC12CSc3[nH]c(=O)sc3C1c1ccccc1OC2=O` (stereo unspecified), the z-score is 3.25.

With `CCCCNC(=O)C1CC(=O)N(C2CCCCC2)C1` (stereo unspecified), the z-score is 3.02.

Consider `COc1nc(OC)nc(N2CCC(C(=O)NCc3cccs3)CC2)n1`, for which the z-score was 3.48.

Regarding `Cn1c(=O)c(NCCO)c2c3c(cccc31)C(=O)c1ccccc1-2`, the z-score was 13.6.

For `c1ccc(CCNc2c3c(nc4ncnn24)CCC3)cc1`, the z-score is -3.18 (active).

Turning to `CCCCn1nc(-c2ccccc2)c2nc3ccccc3nc21`, the z-score was 3.11.

Regarding `COc1ccc(C2C(C#N)=C(N)N(c3ncn[nH]3)C3=C2C(=O)CCC3)cc1` (stereo unspecified), the z-score was 1.75.

As to `CCCCC(=O)NC(c1cccs1)c1cc(Cl)c2cccnc2c1O` (stereo unspecified), the z-score was -5.86 (active).

In the case of `CCOC(=O)c1sc2nc(CSc3ccccc3Cl)[nH]c(=O)c2c1C`, the z-score was 1.87.
